Values without a mark were called inactive. The source made the active and inactive calls. Calls follow the shape of the dose curve; as a rule, active = well fitted curve in the direction sought with a large enough effect in the repeat runs; inconclusive = weak or mixed curves; inactive = flat fitted curve, though single readings scatter.
Assay: qHTS assay to test for compound auto fluorescence at 535 nm (green) in HepG2 cell free culture (AID 720686)
Details: Cell-free medium, green autofluorescence 485/535 nm; series mostly up to 91.3 µM; fluorescence, % of fluorescein control: at the top concentration
Excerpt: U.S. Tox21 Program National Center for Advancing Translational Sciences [NCATS] NIH Chemical Genomics Center [NCGC] U.S. Environmental Protection Agency [EPA] National Institutes of Environmental Health Sciences [NIEHS] National Toxicology Program [NTP] U.S. Food and Drug Administration [FDA] Tox21 Assay Overview: Compound auto fluorescence often interferes with screening of the compound library against various biological targets and signaling pathways. Some of these compounds may have fluorophoric properties. Such properties may interfere with the assay outputs resulting in false positives and/or negatives. To decrease such complications and ensure the compound activities are relevant in terms of biological response, the Tox21 10K compound library was screened for auto fluorescence. From the fluorophores used as reporter signals in our screening assays, the auto fluorescence equivalencies of compounds against three fluorophores have been evaluated: Triamterene, Fluorescein and Rose Bengal sodium for blue, green and red fluorescence, respectively. The fluorescence intensities were measured using Excitation/Emission wavelengths at 405/460nm, 485/535nm and 540/590nm for blue, green and red labels, respectively. This assay includes the green fluorescence data.
Tox21 Assay Protocol Summary: 5 uL of culture medium (MEM containing 10% FBS) per well was dispensed into black wall/clear bottom 1536-well plates using a Multidrop Combi Dispenser (ThermoFisher Scientific, Waltham, MA). After 23 nL compound or DMSO vehicle was transferred into assay plate by a pintool work station (Kalypsys, San Diego, CA), fluorescence intensities in the assay plates were measured by an Envision (PerkinElmer, Shelton, CT) plate reader using three labels for measuring blue, green and red fluorescence at […] 460, 535 and 590nm respectively.
% is scaled to controls: 0 for no effect and ±100 for the full control effect.

Compound | fluorescence, % of fluorescein control | outcome
CCCCCCCCCCCCCCCCCCOCC(O)CO (stereo not given) | -0.085% [at 46 µM] | –
C=C(C)[C@@H]1CCC2=CC(=O)C[C@@H](C)[C@]2(C)C1 | -0.0146% | –
C#CC(O)C(CC)CCCC (stereo not given) | 0.0389% | –
NC(=O)Nc1nc2ccccc2[nH]1 | -0.0394% | –
N#CCc1ccccc1[N+](=O)[O-] | 0.0511% | –
Cc1nccn1CC1CCc2c(c3ccccc3n2C)C1=O (stereo not given) | – | inactive
CCCCCCOC(=O)CC(CC(=O)OCCCCCC)(OC(=O)CCC)C(=O)OCCCCCC | 0.0246% | –
CCO[Si](CCCN=C=O)(OCC)OCC | 0.0273% | –
CCN1CCCC1CNC(=O)c1cc(S(N)(=O)=O)ccc1OC (stereo not given) | 0.0468% | –
CC(=O)N[C@@H](CCC(N)=O)C(=O)O | -0.177% [at 46 µM] | –
C=CCOCC(O)CS(=O)(=O)O (stereo not given) | -0.078% [at 95.7 µM] | –
C=CCn1c(=O)n([C@@H]2O[C@H](CO)[C@@H](O)[C@H]2O)c2nc(N)[nH]c(=O)c21 | -0.0202% [at 46 µM] | –
O=C1OC(=O)c2cc([N+](=O)[O-])ccc21 | -0.01% | –
CCCCN(CCO)CCO | -0.0285% | –
CO[Si](CCCNCCC[Si](OC)(OC)OC)(OC)OC | -0.0745% | –
COC(=O)CCCCCCCCC(=O)OC | 0.0621% | –
C1C2OC2C2C1C1CC2C2OC12 (stereo not given) | 0.0594% | –
COC[C@H](c1ccc(C(F)(F)F)cc1)N1CCN(C2(C)CCN(C(=O)c3c(C)ncnc3C)CC2)C[C@H]1C | -0.0048% [at 46 µM] | –
NC(=S)Nc1cccc2ccccc12 | 0.006% [at 3.72 µM] | –
Fc1ccccc1-c1ccccc1 | 0.0345% [at 95.7 µM] | –

Compound | fluorescence, % of fluorescein control | outcome
CC(C)CCCC(C)CCCC(C)CCCCC(C)CCCC(C)CCCC(C)C (stereo not given) | 0.0579% [at 46 µM] | –
Oc1ccc2c(c1)OC[C@@H](N1CCC(O)(c3ccc(F)cc3)CC1)[C@H]2O | -0.0413% [at 46 µM] | –
NC(=O)c1ncn([C@@H]2O[C@H](CO)[C@@H](O)[C@H]2O)c1O | 0.0199% [at 46 µM] | –
CC(C)c1ccc2oc3nc(N)c(C(=O)O)cc3c(=O)c2c1 | 0.0027% [at 46 µM] | –
CCCCCCCCCCCl | 0.0378% [at 95.7 µM] | –
CC(C)c1cccc(C(C)C)c1N | 3e-05% | –
COC(=O)c1ccc(C(=O)OC)c(C(=O)OC)c1 | 0.0115% | –
CCCOc1ccccc1-c1nc2n[nH]nc2c(=O)[nH]1 | -0.0204% [at 46 µM] | –
CC(C)(O)Cc1ccccc1 | -0.0354% | –
CCCC(C)C(=O)O (stereo not given) | 0.006% | –
CCCCNc1ccccc1 | 0.0125% | –
CCCCC1CCCCC(=O)O1 (stereo not given) | 0.01% | –
C=CCOc1nc(OCC=C)nc(OCC=C)n1 | 0.0048% | –
CC(C)COC(=O)C(C)C | 0.0056% | –
CC(C)(C)C(=O)/C=C/c1ccc(Cl)cc1 | 0.081% | –
CC1(C)SC(C)(C)SC(C)(C)S1 | 0.0477% | –
CN(C)C(=O)C(CCN1CCC(O)(c2ccc(Cl)cc2)CC1)(c1ccccc1)c1ccccc1 | -0.0155% [at 46 µM] | –
O=C(O)C(O)[C@H](O)[C@@H](O)[C@H](O)[C@H](O)CO (stereo not given in full) | -0.156% [at 95.7 µM] | –
CCCCC=O | 0.0098% | –
NS(=O)(=O)c1cc2c(cc1Cl)NC(CSCc1ccccc1)=NS2(=O)=O | -0.0451% [at 18.6 µM] | –

From PubChem BioAssay (Tox21)
